{
  "source": "PubChem BioAssay (EPA / NIEHS)",
  "note": "The source holds several records for some structures; these can differ, active in one and inactive in another. The source made the active and inactive calls. How the source made its calls: active means hit-call score of the fitted dose curve at least 0.9, where 1 is the maximum; inactive means score below 0.9.",
  "data": [
    {"assay": "ATG_Sox_CIS: Attagene CIS-FACTORIAL HepG2 Assay for human SRY-box transcription factor (SOX) (AID 2282960)", "settings": "HepG2 Attagene cis-factorial SOX reporter, mRNA; actives raise or lower the signal", "protocol": "ATG_CIS is a cell-based, multiplexed-readout assay that uses HepG2, a human liver cell line, with measurements taken at 24 hours after chemical dosing in a 24-well plate.ATG_Sox_CIS is one of 52 assay component(s) measured or calculated from the ATG_CIS assay. It is designed to make measurements of mRNA induction, a form of inducible reporter, as detected with fluorescence intensity signals by Reverse transcription polymerase chain reaction (RT-PCR) and Capillary electrophoresis technology.Data from the assay component ATG_Sox_CIS was analyzed into 1 assay endpoint. This assay endpoint, ATG_Sox_CIS, was analyzed with bidirectional fitting relative to DMSO as the negative control and baseline of activity. Using a type of inducible reporter, measures of mRNA for gain or loss-of-signal activity can be used to understand the reporter gene at the transcription factor-level as they relate to the gene SOX1. Furthermore, this assay endpoint can be referred to as a primary readout, because this assay has produced multiple assay endpoints where this one serves a reporter gene function. To generalize the intended target to other relatable targets, this assay endpoint is annotated to the dna binding intended target family, where the subfamily is HMG box protein.\nHuman liver HepG2 cells are transiently transfected with multiple reporter transcription units (MRTUs) in 6-well plates using FuGene 6 reagent (Roche; 3 ml FuGene/1 mg DNA). The MRTU constructs are regulated by a cis-regulating element (promoter). […] A major difference between the CIS and TRANS system is that in CIS activities of endogenous TFs are measured, whereas the TRANS assay evaluates changes in activities of exogenous, chimeric NR-Gal4 proteins. […] At the end of 24 hour incubation, total RNA was isolated using TriZol reagent (Invitrogen). The isolated RNA is then reverse-transcribed using oligo(dT) primer and Mo-MLV reverse transcriptase (Invitrogen) with DNAse I (Ambion) treatment for 30 min. The one-tenth of the produced cDNA was amplified by PCR using Taq DNA polymerase (Invitrogen) and two reporter sequence-specific primers. The PCR products were fluorescently labeled by primer extension with 6-arboxyfluorescein (6-FAM) 5'-labeled reporter sequence-specific primer (2 min at 95 C, 20 s at 68 C and 10 min at 72 C) and these products were digested with 5U of HpaI (New England Biolabs) for 2h at 37 C. The fragments were purified using Qiaquick PCR columns (Qiagen), analyzed on an ABI 3130xL genetic analyzer (Applied Biosystems) with peak positions identified by using a set of X-rhodamine (ROX)-labeled MapMarker1000 molecular weight standards (BioVentures). The raw capillary electrophoresis data was processed using Attagraph software (Attagene).", "values": [
      {"smiles": "CC(C)NCC(O)c1ccc(O)c(O)c1", "note": "(stereo not given)", "outcome": "inactive"},
      {"smiles": "CC(=O)O[C@]1(C(C)=O)CC[C@H]2[C@@H]3C=C(Cl)C4=CC(=O)[C@@H]5C[C@@H]5[C@]4(C)[C@H]3CC[C@@]21C", "AC50": "100 µM (active)", "outcome": "inactive"},
      {"smiles": "CC(=O)S[C@H](C(=O)N[C@H]1Cc2ccccc2[C@H]2CCC[C@@H](C(=O)O)N2C1=O)C(C)C", "outcome": "inactive"},
      {"smiles": "O=C1NC(=O)C(c2ccccc2)(c2ccccc2)N1", "outcome": "inactive"},
      {"smiles": "COc1ccc(C(=O)Nc2nc3ccccc3c(NCc3ccccc3)c2C#N)cc1", "outcome": "inactive"},
      {"smiles": "CC(=O)OCC(COC(C)=O)OC(C)=O", "outcome": "inactive"},
      {"smiles": "OCC(CO)n1cnc(-c2ccc(F)cc2)c1-c1ccnc(Oc2ccccc2)n1", "outcome": "inactive"},
      {"smiles": "CCCC[C@H]1CN(CC2CCOCC2)C(=O)OC12CCN(C1(C)CCN(C(=O)c3c(C)ncnc3C)CC1)CC2", "outcome": "inactive"},
      {"smiles": "CCCCCCCCCCCCCCOS(=O)(=O)O", "outcome": "inactive"},
      {"smiles": "CCN(CC)CCOc1ccc(C(=C(Cl)c2ccccc2)c2ccccc2)cc1", "AC50": "13.6 µM (active)", "outcome": "inactive"},
      {"smiles": "CC1=C(C)S(=O)(=O)CCS1(=O)=O", "outcome": "inactive"},
      {"smiles": "CCCCCCCCCCCCCCCCO", "outcome": "inactive"},
      {"smiles": "C/C=C/c1ccc(OC)cc1", "outcome": "inactive"},
      {"smiles": "CSc1ccc(Oc2ccc(S(N)(=O)=O)cc2CN(C)C)cc1C", "outcome": "inactive"},
      {"smiles": "CO[C@@H]1COCC[C@@H]1N[C@@H]1CC[C@@](C(=O)N2CCc3ncc(C(F)(F)F)cc3C2)(C(C)C)C1", "outcome": "inactive"},
      {"smiles": "O=C1OC(c2ccc(O)cc2)(c2ccc(O)cc2)c2ccccc21", "outcome": "inactive"},
      {"smiles": "Oc1ccc(O)cc1", "outcome": "inactive"},
      {"smiles": "C#CC(O)C(CC)CCCC", "note": "(stereo not given)", "outcome": "inactive"},
      {"smiles": "O=C1CCCCC1", "outcome": "inactive"},
      {"smiles": "NCCOCCOCCN", "outcome": "inactive"},
      {"smiles": "O=C1O[C@H]([C@H](O)CO)C(O)=C1O", "outcome": "inactive"},
      {"smiles": "CC(=O)[C@@]1(O)CC[C@H]2[C@@H]3CCC4=CC(=O)CC[C@]4(C)[C@H]3CC[C@@]21C", "outcome": "inactive"},
      {"smiles": "N[C@@H](Cc1c[nH]c2ccccc12)C(=O)O", "outcome": "inactive"},
      {"smiles": "CCCC(=O)O", "outcome": "inactive"},
      {"smiles": "CCCCCCC(C=O)=Cc1ccccc1", "outcome": "inactive"},
      {"smiles": "CC(N)=O", "outcome": "inactive"},
      {"smiles": "CCCCCCC(CCCCCCCCCCC(=O)OCC(COC(C)=O)OC(C)=O)OC(C)=O", "note": "(stereo not given)", "outcome": "inactive"},
      {"smiles": "O=C(O)CN(CC(=O)O)CC(=O)O", "outcome": "inactive"},
      {"smiles": "CCC(C)N(C)C(=O)c1cc2ccccc2c(-c2ccccc2Cl)n1", "note": "(stereo not given)", "outcome": "inactive"},
      {"smiles": "CCCCCCCCCC[N+](C)(C)[O-]", "outcome": "inactive"},
      {"smiles": "CN(C)C(=O)NC1(c2ccccc2)CCN(CC[C@@]2(c3ccc(F)c(F)c3)CN(C(=O)c3ccccc3)CCO2)CC1", "outcome": "inactive"},
      {"smiles": "CCCCOC(=O)CCCCC(=O)OCCCC", "outcome": "inactive"},
      {"smiles": "CCc1nc(N)nc(N)c1-c1ccc(Cl)cc1", "outcome": "inactive"},
      {"smiles": "CC(C)c1cccc(C(C)C)c1", "outcome": "inactive"},
      {"smiles": "CS(=O)(=O)c1ccc([C@@H](C[C@H]2CCC(=O)C2)C(=O)Nc2cnccn2)cc1Cl", "outcome": "inactive"},
      {"smiles": "NC1CCCCC1", "outcome": "inactive"},
      {"smiles": "Cc1cc(Cc2ccc(N)c(C)c2)ccc1N", "outcome": "inactive"},
      {"smiles": "NC(=Nc1ccccc1)Nc1ccccc1", "outcome": "inactive"}
    ]}
  ]
}
